Data taken from PubChem BioAssay.
Active and inactive are the calls of the source. Unless noted, no rule for the calls is given here.

Legend:
[1] = tested on: XIP peptide (Xip251-270) binding; assay: small-molecule binders of XIP peptide, primary screen, biochemical, small-molecule microarray, fluorescence 635/667 nm, 0.1 µg/mL protein (AID 1182); settings: fluorescent protein binding, 635 nm, higher = more signal, called active from +8 up or from −8 down
XIP peptide (Xip251-270) = assay: small-molecule binders of XIP peptide, primary screen, biochemical, small-molecule microarray, fluorescence 635/667 nm, 0.5 µg/mL protein (AID 1183); settings: small-molecule microarray binding, fluorescence 635 nm; higher = more signal
[2] = Plasmodium falciparum growth inhibition, primary screen, strain 3D7, DAPI fluorescence, 100 nL (AID 1184);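 also: parasites grown inside human red blood cells in medium with human serum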; settings: P. falciparum 3D7 growth, 3 d, higher = more signal
[3] = target: Homeobox protein Hox-A13 (Mus musculus) (UniProt Q62424); assay: inhibitors of HoxA13-DNA binding, primary screen, biochemical, fluorescence polarization, labeled oligonucleotide (AID 1185); settings: 15 min, higher = more signal, called active from +8 up or from −8 down
[4] = inhibitors of hydroxyurea-induced Chk1 phosphorylation, primary screen, imaging, HeLa, phospho-Chk1 antibody, percent positive cells (AID 1186); settings: hydroxyurea-induced phospho-Chk1 immunofluorescence imaging, higher = more signal
[5] = inhibitors of hydroxyurea-induced Chk1 phosphorylation, primary screen, imaging, HeLa, phospho-Chk1 nuclear intensity (AID 1187); settings: hydroxyurea-induced phospho-Chk1 immunofluorescence imaging, higher = more signal

Chain of Homeobox protein Hox-A13 (Mus musculus) (Q62424 whole entry, looked up): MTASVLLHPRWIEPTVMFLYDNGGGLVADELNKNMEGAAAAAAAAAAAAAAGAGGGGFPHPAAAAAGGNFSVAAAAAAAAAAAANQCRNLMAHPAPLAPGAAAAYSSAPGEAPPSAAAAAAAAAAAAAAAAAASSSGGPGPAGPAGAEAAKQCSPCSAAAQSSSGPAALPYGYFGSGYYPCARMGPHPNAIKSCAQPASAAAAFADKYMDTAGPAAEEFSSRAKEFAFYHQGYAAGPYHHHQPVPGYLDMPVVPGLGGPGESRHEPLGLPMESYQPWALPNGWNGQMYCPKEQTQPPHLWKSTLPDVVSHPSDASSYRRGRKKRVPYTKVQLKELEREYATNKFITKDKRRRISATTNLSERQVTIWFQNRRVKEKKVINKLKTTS

## COC(=O)[C@@]1(Cc2ccc(OC)cc2)[C@H]2c3cc(C(=O)N4CCCC4)n(Cc4ccc(Cl)c(C(F)(F)F)c4)c3C[C@H]2CN1C(=O)c1ccccc1
[1]
  composite z-score: 0.151 (inactive)
XIP peptide (Xip251-270)
  composite z-score: 0.45
[2]
  z-score: -1.37
[3]
  z-score: 0.806 (inactive)
[4]
  z-score: -0.842 (inactive)
[5]
  z-score: -0.559 (inactive)

## CCCCCCc1nc(Cc2cc(OC)c(OC)c(OC)c2)cc2c1[Si](C(C)C)(C(C)C)O[C@H]2c1ccccc1
[1]
  composite z-score: -0.0565 (inactive)
XIP peptide (Xip251-270)
  composite z-score: 0.103
[2]
  z-score: -2.34
[3]
  z-score: -3.15 (inactive)
[4]
  z-score: 0.252 (inactive)
[5]
  z-score: -0.409 (inactive)

## C[N+](C)(C)CCCC[C@@H]1NC(=O)[C@@H]2C[C@H](C(=O)NCc3ccc(F)cc3)[C@H](c3ccc(O)cc3)N2C1=O
[1]
  composite z-score: 0.744 (inactive)
XIP peptide (Xip251-270)
  composite z-score: 0.0664
[2]
  z-score: 0.269
[3]
  z-score: -0.882 (inactive)
[4]
  z-score: 0.0551 (inactive)
[5]
  z-score: 0.0892 (inactive)

## COc1ccc([Si](C)(C)[C@@H]2[C@@H](CC(=O)N(CCO)Cc3ccccc3)O[C@]3(C(=O)N(Cc4ccc(N5C(=O)c6cccc7cccc5c67)cc4)c4ccccc43)[C@H]2C)cc1
[1]
  composite z-score: 1.28 (inactive)
XIP peptide (Xip251-270)
  composite z-score: 0.577
[2]
  z-score: -1.17
[3]
  z-score: -1.19 (inactive)
[4]
  z-score: 0.398 (inactive)
[5]
  z-score: -0.601 (inactive)

## C=C(C)[C@@H]1CC=C(C(O)C2C=CC3C(=O)N(C)C(=O)C3N2Nc2ccc([N+](=O)[O-])cc2[N+](=O)[O-])CC1 (some centres not stated)
[1]
  composite z-score: -0.0868 (inactive)
XIP peptide (Xip251-270)
  composite z-score: 0.641
[2]
  z-score: 0.481
[3]
  z-score: -4.28 (inactive)
[4]
  z-score: 0.385 (inactive)
[5]
  z-score: 0.279 (inactive)

## COc1ccc(C(O)C2C=CC3C(=O)N(c4ccccc4)C(=O)C3N2Nc2ccc([N+](=O)[O-])cc2)c2ccccc12 (configuration not stated)
[1]
  composite z-score: 0.314 (inactive)
XIP peptide (Xip251-270)
  composite z-score: 0.685
[2]
  z-score: -1.32
[3]
  z-score: -0.935 (inactive)
[4]
  z-score: 0.219 (inactive)
[5]
  z-score: -0.404 (inactive)

## COC(=O)[C@@]1(Cc2ccc(OC)cc2)[C@H]2c3cc(C(=O)N4CCCC4)n(Cc4c(CO)[nH]cc(C)c4=O)c3C[C@H]2CN1C(=O)c1ccccc1
[1]
  composite z-score: 1.1 (inactive)
XIP peptide (Xip251-270)
  composite z-score: 0.523
[2]
  z-score: -1.56
[3]
  z-score: -5.39 (inactive)
[4]
  z-score: -0.166 (inactive)
[5]
  z-score: 0.0081 (inactive)

## O=C1OCCC=C[C@H]2OC34C=CCN(c5ccc6ccccc6c5)C(=O)[C@H]3N(CCO)C(=O)[C@@H]4C12 (some centres not stated)
[1]
  composite z-score: 0.263 (inactive)
XIP peptide (Xip251-270)
  composite z-score: 0.569
[2]
  z-score: -0.022
[3]
  z-score: -5.62 (inactive)
[4]
  z-score: 0.8 (inactive)
[5]
  z-score: 0.163 (inactive)

## COc1ccc([Si](C)(C)[C@@H]2[C@@H](CC(=O)N3CCC[C@H]3CO)O[C@]3(C(=O)N(Cc4cccc(N5CCCCC5=O)c4)c4ccccc43)[C@H]2C)cc1
[1]
  composite z-score: 2.84 (inactive)
XIP peptide (Xip251-270)
  composite z-score: 0.799
[2]
  z-score: -1.26
[3]
  z-score: -2.93 (inactive)
[4]
  z-score: -0.515 (inactive)
[5]
  z-score: 0.336 (inactive)

## C=C(CCCC)C(=O)CC[C@H](OC(=O)c1ccccc1-c1ccccc1C(=O)O)c1ccc(OCCO)cc1
[1]
  composite z-score: 2.21 (inactive)
XIP peptide (Xip251-270)
  composite z-score: 0.546
[2]
  z-score: -3.08
[3]
  z-score: -6.36 (inactive)
[4]
  z-score: 0.0505 (inactive)
[5]
  z-score: -0.0839 (inactive)

## O=C1O[C@@H](c2ccccc2)[C@@H](c2ccccc2)N2[C@@H](c3ccc(OCCO)cc3)[C@]3(C(=O)Nc4ccc(C#CC5(O)CCCCCC5)cc43)[C@@H](C(=O)Nc3nc4ccccc4s3)[C@H]12
[1]
  composite z-score: 0.813 (inactive)
XIP peptide (Xip251-270)
  composite z-score: 0.667
[2]
  z-score: -1.59
[3]
  z-score: 1.03 (inactive)
[4]
  z-score: 0.234 (inactive)
[5]
  z-score: 0.42 (inactive)

## COCCCNC(=O)[C@@H]1c2ccccc2C(=O)N(Cc2ccc(OC(F)(F)F)cc2)[C@H]1c1ccc(CO)cc1
[1]
  composite z-score: 0.16 (inactive)
XIP peptide (Xip251-270)
  composite z-score: 0.314
[2]
  z-score: 0.0414
[3]
  z-score: -3.51 (inactive)
[4]
  z-score: -0.163 (inactive)
[5]
  z-score: -0.368 (inactive)

## C=CCNC(=O)[C@H]1[C@@H]2C(=O)O[C@@H](c3ccccc3)[C@@H](c3ccccc3)N2[C@@H](c2ccccc2OCCO)[C@]12C(=O)N(C(=O)OCCOC)c1ccc(C#Cc3ccc(OC)cc3)cc12
[1]
  composite z-score: 0.559 (inactive)
XIP peptide (Xip251-270)
  composite z-score: 0.807
[2]
  z-score: -2.16
[3]
  z-score: -0.0717 (inactive)
[4]
  z-score: 0.0629 (inactive)
[5]
  z-score: 0.539 (inactive)

## COCCOC(=O)N1C(=O)[C@@]2(c3cc(C#CCNC(N)=O)ccc31)[C@H](C(=O)Nc1nc3ccccc3s1)[C@H]1C(=O)O[C@H](c3ccccc3)[C@H](c3ccccc3)N1[C@@H]2c1ccccc1OCCO
[1]
  composite z-score: 0.278 (inactive)
XIP peptide (Xip251-270)
  composite z-score: 0.634
[2]
  z-score: -1.78
[3]
  z-score: 2.01 (inactive)
[4]
  z-score: -0.339 (inactive)
[5]
  z-score: -0.644 (inactive)

## CC(C)=C1C(=O)C(c2ccccc2)=C2CN3C(=O)N(CCc4ccccc4)C(=O)[C@]3(C)[C@H]21
[1]
  composite z-score: 0.254 (inactive)
XIP peptide (Xip251-270)
  composite z-score: 0.295
[2]
  z-score: 0.127
[3]
  z-score: -3.12 (inactive)
[4]
  z-score: -0.0061 (inactive)
[5]
  z-score: 0.467 (inactive)

## O=C1C[C@@](C(=O)NC2CC2)(c2ccc([N+](=O)[O-])cc2)[C@@H](c2ccc(CO)cc2)N1C1CCCCC1
[1]
  composite z-score: 1.19 (inactive)
XIP peptide (Xip251-270)
  composite z-score: 0.662
[2]
  z-score: -1.39
[3]
  z-score: -3.19 (inactive)
[4]
  z-score: -0.544 (inactive)
[5]
  z-score: -0.979 (inactive)

## OCCCC1=CC(c2ccc(CN3CCCC3)cc2)N(Cc2cccc(OC(F)(F)F)c2)CC1 (configuration not stated)
[1]
  composite z-score: -0.113 (inactive)
XIP peptide (Xip251-270)
  composite z-score: -0.504
[2]
  z-score: -2.86
[3]
  z-score: -3.15 (inactive)
[4]
  z-score: 0.86 (inactive)
[5]
  z-score: 1.51 (inactive)

## COC(=O)[C@@]1(Cc2ccc(F)cc2)[C@H]2c3cc(C(=O)N(C)C)n(CCc4ccc(O)c(O)c4)c3C[C@H]2CN1C(=O)c1ccccc1
[1]
  composite z-score: -0.574 (inactive)
XIP peptide (Xip251-270)
  composite z-score: 0.162
[2]
  z-score: 0.162
[3]
  z-score: -3.03 (inactive)
[4]
  z-score: -0.361 (inactive)
[5]
  z-score: 0.0787 (inactive)

## COCCOC(=O)N1C(=O)[C@@]2(c3ccccc31)[C@H](c1ccc(O)cc1)N1[C@H](c3ccccc3)[C@H](c3ccccc3)OC(=O)[C@H]1[C@@H]2C(=O)N1CCCCCCC1
[1]
  composite z-score: 4.66 (inactive)
XIP peptide (Xip251-270)
  composite z-score: 0.91
[2]
  z-score: -1.01
[3]
  z-score: 0.899 (inactive)
[4]
  z-score: -0.0437 (inactive)
[5]
  z-score: 0.157 (inactive)

## N#Cc1ccc(NN2C(C(O)C3CC=CCC3)C=CC3C(=O)N(c4ccccc4)C(=O)C32)cc1 (configuration not stated)
[1]
  composite z-score: 0.0603 (inactive)
XIP peptide (Xip251-270)
  composite z-score: 0.678
[2]
  z-score: 0.134
[3]
  z-score: -2.69 (inactive)
[4]
  z-score: 0.123 (inactive)
[5]
  z-score: 0.22 (inactive)

## C=CCC(OC(C)=O)[C@@H]1[C@@H](N(Cc2cccc3ccccc23)C(=O)Cc2ccc(OC)cc2)c2cc(OCCCO)ccc2N1C(=O)c1ccc2ccccc2c1 (some centres not stated)
[1]
  composite z-score: -0.129 (inactive)
XIP peptide (Xip251-270)
  composite z-score: 0.174
[2]
  z-score: -2.64
[3]
  z-score: -2.33 (inactive)
[4]
  z-score: -0.325 (inactive)
[5]
  z-score: -0.0189 (inactive)

## NC(=O)NCC#Cc1ccc2c(c1)[C@]1(C(=O)N2)[C@H](c2ccc(OCCO)cc2)N2[C@H](c3ccccc3)[C@H](c3ccccc3)OC(=O)[C@H]2[C@@H]1C(=O)NC[C@H](O)c1ccccc1
[1]
  composite z-score: -0.133 (inactive)
XIP peptide (Xip251-270)
  composite z-score: 0.594
[2]
  z-score: -0.833
[3]
  z-score: -3.2 (inactive)
[4]
  z-score: -0.261 (inactive)
[5]
  z-score: -0.572 (inactive)
